# G9a inh: qHTS Assay for Inhibitors of Histone Lysine Methyltransferase G9a | G9a H3K9 monomethylation, AlphaScreen, 2 h | Potency, µM (top dose mostly 102 µM), for inactives: at the top dose activity, negative = inhibition, actives largely listed as inhibitors | 8.8% of 350,000 active; further: potency means the concentration at half of the fitted maximal effect; nearly all actives have a fitted effect of over 75% in size
# Target sequence (Q96KQ7 913-1193 limits assumed): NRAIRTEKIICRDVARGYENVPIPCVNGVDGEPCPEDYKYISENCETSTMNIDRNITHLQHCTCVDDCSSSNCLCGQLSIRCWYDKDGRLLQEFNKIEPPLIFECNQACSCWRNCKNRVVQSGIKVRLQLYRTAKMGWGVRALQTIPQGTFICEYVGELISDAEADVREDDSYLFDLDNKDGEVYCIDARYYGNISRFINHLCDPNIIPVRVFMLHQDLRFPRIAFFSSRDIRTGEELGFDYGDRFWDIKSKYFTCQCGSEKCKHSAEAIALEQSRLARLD
#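 Using a bead-based AlphaScreen, monomethylated H3K9 product from 2 h room-temperature reactions (G9a 20 nM, peptide 500 nM, SAM 20 uM) was detected with 0.5 ug/mL rabbit anti-H3K9me1 antibody.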
# CCT modulator: High-Throughput Screening for Modulators of Cytosolic Chaperonin Activity. purified chaperonin ATPase assay, HTRF ADP detection, 30 min. activity change, % (concentration not given with the values), hits read low. 0.3% of 360,000 active; in the data active means activity change below about -30%
#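 Enzyme 40 or 20 nM (batch-dependent) in Tris pH 7.4/KCl/MgCl2/DTT; cpd 76 uM single point; ATP 10 uM; 30 min 37 °C; Transcreener ADP HTRF detection, 30 min RT; ratio 665/615.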
# VDR inhibitor: Inhibitors of the vitamin D receptor (VDR): qHTS | Vitamin D3 receptor (Homo sapiens), P11473 | VDR-SRC2-3 peptide fluorescence polarization, 2 h | Potency, µM, for inactives: max response, negative = inhibition, most hits filed as inhibitors | 0.93% of 400,000 active; further: potency means the concentration at half of the fitted maximal effect
#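 Reagent solutions, kept cold and dark, are dispensed first; compounds are then pinned in at 23 nl, plates briefly spun, and incubated 2 h at ambient temperature. Inhibition of VDR–SRC2-3 peptide binding is read by fluorescence polarization.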
# MmCpn inh: Inhibitors of TCP-1 ring complex (TRiC) of Methanococcus maripaludis (MmCpn): qHTS. Potency, µM (highest dose often 76.9 µM), inactives show at the top dose activity, negative = inhibition, hits mostly inhibitors. purified Mm-Cpn ATPase, ADP Transcreener TR-FRET. 0.031% of 330,000 active. Chaperonin Mm-Cpn (Methanococcus maripaludis); further: potency means the concentration at half of the fitted maximal effect; nearly all actives have a fitted effect of over 80% in size
#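 TR-FRET (320 nm excitation; 590 and 665 nm emission) reports ADP made from 10 uM ATP by 25 nM enzyme; compounds were preincubated 10 min, reaction run 30 min, both at 37°C.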
# PLK1 PBD block: qHTS for Inhibitors of PLK1-PDB (polo-like kinase 1 - polo-box domain): Primary Screen; Potency, µM, for inactives: max response, negative = inhibition, most hits filed as inhibitors; Plk1 PBD binding of FITC phosphopeptide, fluorescence polarization; Serine/threonine-protein kinase PLK1 (Homo sapiens), P53350; 2.8% of 360,000 active; further: potency means the concentration at half of the fitted maximal effect; series mostly up to about 57 µM; nearly all actives have a fitted effect of over 65% in size
# Sfp inh: qHTS Assay for Inhibitors of Bacillus subtilis Sfp phosphopantetheinyl transferase (PPTase); 4'-phosphopantetheinyl transferase ffp (Bacillus subtilis), Q9F4F7; Biochemical Sfp PPTase activity, qHTS; Potency, µM, for the others: largest response in the series, negative = inhibition, hits mostly inhibitors; 3.5% of 310,000 active; AID 1490, 2009;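 further: the enzyme is Sfp with the accession as filed and its product quenches rhodamine fluorescence; potency means the concentration at half of the fitted maximal effect; 0% = enzyme reaction without inhibitor and -100% = no enzyme wells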
#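 With Hepes-Na pH 7.6 buffer containing 10 mM MgCl2, Sfp (15 nM) modified BHQ-2-YbbR (12.5 uM) using rhodamine-CoA (5 uM). Two reads 30 minutes apart at 525/598 nm yielded each well's rate.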
# Starred values were filed as active, the others as inactive; ? = inconclusive; . = no result given; [ ] = remark or other dose. A selection: hits, their analogues and other compounds. The true share with any hit is near 10%. Unless noted, the call rests on the fitted dose curve; in most records, active means well fitted curve in the direction sought with a large enough effect; inconclusive means small, poorly fitted or top-dose-only effect, or another doubt; inactive means no such curve, though single readings can be large; an effect the other way counts as inactive or inconclusive. Unless noted, on the % scale 0 is the no-effect control and ±100 the full control effect.
SMILES,G9a inh,CCT modulator,VDR inhibitor,MmCpn inh,PLK1 PBD block,Sfp inh
CCOc1ccc(Nc2nc3cc(Cl)c(Cl)cc3nc2-n2nc(C)cc2C)cc1,1.4%[59 µM],.,-6.6%,.,.,.
O=C(COc1ccccc1)Nc1ccc(-c2ccc(N3CCOCC3)nn2)cc1,?,-137.5*,-24.4%,-7.8%,-6.6%,.
O=C(O)c1ccccc1/C=N/N1CCN(C2c3ccccc3-c3ccccc32)CC1,39.8µM*,1.8,?,0.5%,-12.9%,7.7%
CC1=C(C(N)=O)C(c2cccs2)NC(=S)N1 (stereo unspecified),.,-0.1,?,2.1%,26.7µM*,18.6%
COCCNc1nc(C)nc2c1nc(-c1ccccc1)n2C1CCN(Cc2ccccc2)C1 (stereo unspecified),.,.,.,.,.,9.0%
O=C(c1ccc(-c2cccc(C(F)(F)F)c2)o1)N1CCCCCCC1,50.1µM*,-0.5,?,-1.1%,-5.4%,.
Cc1cccc(NC(=O)Cn2c(=O)n(Cc3ccc4c(c3)OCO4)c(=O)c3ccccc32)c1,-1.2%[59 µM],.,-0.9%,.,.,.
C=Cc1ccc(CSc2nc(-c3ccccc3C)nc3c2Cc2c(CO)cnc(C)c2O3)cc1,-32.7%[59 µM],.,3.6%,.,.,.
COc1cccc(NC(=S)N2CCN(c3ccccn3)CC2)c1,-1.0%,-0.5,?,0.0%,26.7µM*,10.5%
c1c2c(cc3sc(N4CCCCC4)nc13)OCO2,10µM*,-5.5,4.2%,-1.0%,?,-25.9%
N#CC1=C(S)N(c2ccccc2)C(c2cccs2)NC1=O (stereo unspecified),?,-1.2,?,-2.4%,?,10µM*
CN(C)c1cc(NC(=O)CNC(C)(C)CC(C)(C)C)c2ccccc2n1,8.91µM*,3.1,-4.2%,-0.1%,-1.9%,-29.5%
CCn1c(SCC(=O)NC(=O)NCc2ccco2)nc2sc(C)c(C)c2c1=O,?,-1.4,8.5%,-4.4%,-8.9%,25.1µM*
CN1CC=C2C(C#N)=C(N)C(C#N)(C#N)C(c3ccsc3)C2C1 (stereo unspecified),.,-0.8,-4.6%,-0.1%,?,2.1%
Nc1nc(-c2ccccc2)c(N=Nc2cccnc2)s1,39.8µM*,-2.2,4.8%,0.3%,-24.4%,1.1%
COc1ccc(NC(=O)C2CCCN(c3ncnc4c3nc3n4CCCCC3)C2)c(OC)c1 (stereo unspecified),5.1%[59 µM],.,24.8%,.,.,.
CCOc1ccc(CCNC(=O)c2cc(=O)[nH]c3ccc(S(=O)(=O)N4CCCCC4)cc23)cc1OCC,0.1%[59 µM],.,19.2%,.,.,.
CC(C)C(NS(=O)(=O)c1ccc2c(c1)oc(=O)n2C)C(=O)NCc1ccccc1 (stereo unspecified),5.8%[59 µM],.,-3.9%,.,.,.
Fc1ccc(Nc2ccnc(-c3ccccc3C(F)(F)F)n2)cc1,6.4%[0.501 µM],.,44.7µM*,.,.,7.5%
CCCCCCCCCCCCCC(=O)OC(C)C,-1.6%[59 µM],.,3.6%,.,.,0.4%
CCC(C(=O)Nc1cc(C(F)(F)F)ccc1Cl)n1nc(C)c2sc3ccccc3c2c1=O (stereo unspecified),-35.9%[59 µM],.,-2.0%,.,.,.
Cc1ccc(SCC(=O)Nc2ccc3oc(-c4cccc(Cl)c4)nc3c2)cc1,-6.0%[59 µM],.,1.3%,.,.,.
Cn1c(-c2cccc(Br)c2)cnc1NCc1ccccc1O,.,-5.8,24.8%,-3.2%,-17.2%,-12.7%
COc1ccc(C(=O)NNc2ncnc3c2cnn3-c2ccc(C)cc2C)cc1,33.0%[59 µM],.,9.6%,.,.,.

# Screens as filed in PubChem.
